Screens: PubChem, several laboratories
The list is not random: actives were taken first. Their share in the collection is about 2.8%.
SENP7 inh: blocks the human protease SENP7; inhibition, % at 5 µM; 330,000 compounds, 1.5% hits; recombinant SENP7, Z-RLRGG-aminoluciferin luminescence, 40 min; AID 434973;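 active = inhibition above about 50% at the single test dose, limit read from the data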;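 also: plate controls were DMSO with enzyme for no effect and no enzyme buffer wells for full effect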
SENP6 inh: blocks the human protease SENP6; inhibition, % at 10 µM; 330,000 compounds, 1.8% hits; Recombinant SENP6 catalytic domain, aminoluciferin luminescence;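 active = inhibition above about 50% at the single tested dose, limit read from the data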;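 also: plate controls were DMSO wells with enzyme for no effect and DMSO wells lacking enzyme for full effect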
SENP8 block-1: SENP8 protease inhibition; Q96LD8; purified SENP8, Z-RLRGG-aminoluciferin cleavage, luminescence; inhibition, % at 10 µM; 330,000 compounds, 1.2% hits; in the data active = inhibition above about 50%
Target sequence (Q96LD8 whole entry, looked up): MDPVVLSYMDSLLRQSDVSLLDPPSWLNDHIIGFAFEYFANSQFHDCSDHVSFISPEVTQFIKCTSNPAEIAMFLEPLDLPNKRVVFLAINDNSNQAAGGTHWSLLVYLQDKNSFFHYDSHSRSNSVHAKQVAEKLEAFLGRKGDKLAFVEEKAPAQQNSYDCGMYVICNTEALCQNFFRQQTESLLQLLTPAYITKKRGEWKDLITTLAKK
SENP8 block-2: blocks human SENP8 cleavage of Nedd8 substrate; Q96LD8; recombinant SENP8, Nedd8 substrate fluorescence; inhibition, % at 20 µM; 360,000 compounds, 0.64% hits; AID 602440; in the data active = inhibition mostly above about 40%, no sharp cut-off; inactive = mostly below about 27%
HSP90 inh: inhibitors of HSP90 luciferase refolding in rabbit reticulocyte lysate. luciferase refolding luminescence, 3 h. inhibition, % at 5.6 µM. 290,000 compounds, 0.91% hits. AID 1789;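 active = inhibition above the screen-wide mean plus 3 SD, computed separately per campaign, cut at about 16% in these data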;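 also: 0% = DMSO wells and 100% = 60 µM geldanamycin wells; inhibitors lower the luminescence because luciferase stays unfolded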
SENP8 conf-1: confirmation of human SENP8 protease inhibitors; Recombinant SENP8, Z-RLRGG-aminoluciferin luminescence, 60 min; 6,200 compounds, 40% hits; shares compounds with SENP7 inh; AID 488912; inhibition, % at 12.5 µM;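 active = mean inhibition across replicates above about 50%, limit read from the data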
SENP6 conf: confirmation of human SENP6 protease inhibitors; recombinant SENP6, Z-RLRGG-aminoluciferin luminescence; 6,200 compounds, 58% hits; AID 488915; inhibition, % at 12.5 µM; shares compounds with SENP7 inh
SENP7 conf: human SENP7 inhibition, confirmed. inhibition, % at 12.5 µM. 6,200 compounds, 69% hits. shares compounds with SENP7 inh. recombinant SENP7, Z-RLRGG-aminoluciferin luminescence, 40 min
Casp3 select: selectivity test for SENP inhibitors: human caspase-3 inhibition. AID 488918. 6,200 compounds, 60% hits. shares compounds with SENP7 inh. inhibition, % at 12.5 µM. purified caspase-3, Z-DEVD-aminoluciferin luminescence, 60 min;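 active = mean inhibition above about 50%, limit read from the data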;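 also: plate controls were enzyme with DMSO for no effect and wells without caspase-3 for full effect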
Target sequence (P42574 28-227 limits assumed): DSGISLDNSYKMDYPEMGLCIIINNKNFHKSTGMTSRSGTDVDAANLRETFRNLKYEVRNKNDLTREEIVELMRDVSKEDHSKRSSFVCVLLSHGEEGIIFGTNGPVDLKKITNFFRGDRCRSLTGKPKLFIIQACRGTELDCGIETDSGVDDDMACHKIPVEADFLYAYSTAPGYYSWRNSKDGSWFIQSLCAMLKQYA
Luc interf: interferes with luciferase luminescence in SENP counter-screen | Pre-incubated SENP8/Z-RLRGG-aminoluciferin, luciferase luminescence interference | inhibition, % at 12.5 µM | 6,200 compounds, 39% hits | shares compounds with SENP7 inh;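 active = mean inhibition above about 50% when retested at one dose, limit read from the data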;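 also: plate controls were DMSO wells with completed reaction for no effect and substrate without enzyme for full effect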
SENP8 conf-2: confirmation of human SENP8 protease inhibitors | purified SENP8, Nedd8-AMC/pro-Nedd8 cleavage fluorescence, 30 min | inhibition, % at 25 µM | 1,400 compounds, 15% hits | shares compounds with SENP8 block-2 | AID 624319; in the data active = inhibition mostly above about 39%, no sharp cut-off; inactive = mostly below about 34%
An asterisk follows results filed as active.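 The calls were made as follows, unless noted: active = mean inhibition above about 50% in the one-dose retest (limit read from the data); inactive = the rest.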

For COc1ccc(CCNC(=O)C/C(C)=N/NC(=O)c2ccc(Cl)cc2Cl)cc1OC the results were SENP7 inh 1, SENP6 inh 5, SENP8 block-1 -1, SENP8 block-2 4 and HSP90 inh 1.
Cc1cc(C(=O)COC(=O)c2cc(O)c3ccccc3c2O)c(C)n1CC1CCCO1 (stereo not given) was read as SENP8 block-2 -201 and HSP90 inh 1.
Screening CCOC(=O)/C=C(\C)Sc1cc(=O)oc2ccccc12 returned SENP7 inh -9, SENP6 inh -20, SENP8 block-1 -9, SENP8 block-2 10 and HSP90 inh 1.
Screening NC(=S)NNc1cccc2cccnc12 returned SENP7 inh 38, SENP6 inh 91*, SENP8 block-1 49, SENP8 block-2 51*, HSP90 inh 6, SENP8 conf-1 -3, SENP6 conf 12, SENP7 conf -5, Casp3 select 8, Luc interf 4 and SENP8 conf-2 66*.
Screening O=C(CCc1ccccc1)NNc1cc(N2CCCCC2)nc(N2CCCCC2)n1 returned SENP7 inh 58*, SENP6 inh 35, SENP8 block-1 4, SENP8 block-2 47*, HSP90 inh 1, SENP8 conf-1 0, SENP6 conf 16, SENP7 conf -2, Casp3 select -4, Luc interf -4 and SENP8 conf-2 51*.
Screening O=C(O)c1cccc(N2C(=O)c3ccc(Oc4ccc(Cl)cc4)cc3C2=O)c1 returned SENP7 inh -2, SENP6 inh -6, SENP8 block-1 12, SENP8 block-2 6 and HSP90 inh -3.
COc1cc(C=C(c2nc3ccccc3s2)c2nc3ccccc3s2)cc(OC)c1O was read as SENP7 inh 3, SENP6 inh 13, SENP8 block-1 1, SENP8 block-2 -138 and HSP90 inh 1.
`Cc1ccc(-c2csc(NC(=O)c3cccc(C)c3)c2C(=O)O)cc1` gave SENP7 inh 69*, SENP6 inh 97*, SENP8 block-1 92*, SENP8 block-2 -98, SENP8 conf-1 -7, SENP6 conf 96*, SENP7 conf 100*, Casp3 select 91* and Luc interf 84*.
Screening Nc1cc(N)cc(C(=O)c2ccccc2)c1 returned SENP8 block-2 43* and SENP8 conf-2 77*.
For O=C(Nc1ccccc1C(=O)O)c1cc(S(=O)(=O)NCc2ccccc2)ccc1Cl the results were SENP7 inh -1, SENP6 inh -10, SENP8 block-1 -3, SENP8 block-2 14 and HSP90 inh 1.
O=C(Cn1cc(-c2ccccn2)nn1)NS(=O)(=O)c1cccc(OC(F)F)c1 was read as SENP8 block-2 34.
Screening O=C(Nc1ccc(N2CCCCC2)cc1)c1ccc([N+](=O)[O-])o1 returned SENP7 inh 93*, SENP6 inh 87*, SENP8 block-1 74*, SENP8 block-2 38*, HSP90 inh 5, SENP8 conf-1 10, SENP6 conf 90*, SENP7 conf 100*, Casp3 select 85*, Luc interf 20 and SENP8 conf-2 17.
`Cc1ccc(CN2CCN(C/C(Cl)=C/c3ccccc3)CC2CCO)o1` (stereo not given) gave SENP7 inh 1, SENP6 inh -3, SENP8 block-1 3, SENP8 block-2 2 and HSP90 inh -1.
Screening CC1=CC(=C(C#N)c2nc3ccccc3s2)C=C(C)N1c1ccc(F)cc1 returned SENP7 inh 1, SENP6 inh 54*, SENP8 block-1 -6, SENP8 block-2 85*, HSP90 inh -3, SENP8 conf-1 12, SENP6 conf 15, SENP7 conf 9, Casp3 select 5, Luc interf 4 and SENP8 conf-2 26.
Screening COc1ccc(NC2CCCN(C(=O)c3cccnc3)C2)cc1 (stereo not given) returned SENP7 inh -8, SENP6 inh -13, SENP8 block-1 -5, SENP8 block-2 11 and HSP90 inh -1.
For CC(C)CCNC(=O)C1(c2cccs2)CCOCC1 the results were SENP7 inh -4, SENP6 inh 17, SENP8 block-1 -8, SENP8 block-2 41*, HSP90 inh -1 and SENP8 conf-2 4.
COc1ccccc1OCCCOc1ccc(/C=C2\SC(=O)NC2=O)cc1OC was read as SENP7 inh -7, SENP6 inh 61*, SENP8 block-1 41, SENP8 block-2 -80, HSP90 inh -1, SENP8 conf-1 38, SENP6 conf 48, SENP7 conf 48, Casp3 select 15 and Luc interf 30.
`COc1cc(NC(C)CCCN)c2ncccc2c1` (stereo not given) gave SENP7 inh 84*, SENP6 inh 64*, SENP8 block-1 49, SENP8 block-2 47*, SENP8 conf-1 44, SENP6 conf 69*, SENP7 conf 30, Casp3 select 97*, Luc interf 1 and SENP8 conf-2 81*.
For Cc1cccc(/C(N)=N/OC(=O)c2cccnc2)c1 the results were SENP7 inh 80*, SENP6 inh 69*, SENP8 block-1 49, SENP8 block-2 25, HSP90 inh 5, SENP8 conf-1 47, SENP6 conf 54*, SENP7 conf 85*, Casp3 select 84* and Luc interf 58*.
Screening COCCn1cnnc1SCC(=O)Nc1cccc(S(=O)(=O)N2CCCCCC2)c1 returned SENP7 inh -7, SENP6 inh -11, SENP8 block-1 -9, SENP8 block-2 18 and HSP90 inh 3.
`Cc1cc(/C=C(/C#N)C(=O)O)c(C)n1-c1cccc2ccccc12` gave SENP7 inh -9, SENP6 inh 9, SENP8 block-1 -4, SENP8 block-2 -64 and HSP90 inh 1.
`Cc1[nH][nH]c(=O)c1C(c1cc([N+](=O)[O-])ccc1O)c1c(C)[nH][nH]c1=O` gave SENP8 block-2 25 and HSP90 inh 5.
